According to PubChem BioAssay (NCI):
About 83,000 compounds went through this panel and 20% of them were active in at least one assay; those are over-represented in the sample as a whole.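 Activity criterion: percent growth below 10, measured after cells in 96-well plates were exposed to a single compound concentration for 48 hours.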 Activity calls are given as the source filed them.

Columns and labels:
Assay in all cases: NCI-60 one-dose screen, 48 h (100 = growth as untreated, 0 = no growth, -100 = all killed)
Conditions in all cases: 10 µM unless noted
[1] = system: SK-MEL-2 melanoma
[2] = system: EKVX NSCLC
[3] = system: SN12C renal
[4] = system: TK-10 renal
[5] = system: ACHN renal
[6] = system: CAKI-1 renal
[7] = system: A498 renal
[8] = system: CCRF-CEM leukemia
[9] = system: MOLT-4 leukemia
[10] = system: UO-31 renal

Measured: growth

CN(C)CCCCNc1ccc(NCCCCN(C)C)c2c1C(=O)c1c(O)ccc(O)c1C2=O
active: [2] -76.2% | [4] -93.6% | [5] -89.2% | [6] -91.7% | [8] -28.5% | [9] -34.6%
inactive: [1] 98.2% | [3] 64.2% | [7] 92.4%

Clc1ccc2c(NCCCN3CCN(c4nc(N5CCOCC5)nc5ccccc45)CC3)ccnc2c1
inactive: [2] 26.4% | [3] 45.9% | [6] 15.3% | [7] 71.2%
active: [1] -5.64% | [10] -85.9% | [5] -29.1% | [8] 4.4%

N#Cc1c(Oc2ccc([N+](=O)[O-])cc2)nc2sc3cc(Cl)ccc3n2c1=N
inactive: [1] 84.5% | [2] 84% | [3] 91% | [4] 49.9% | [5] 100% | [6] 111% | [7] 100% | [8] 96.5% | [9] 77.3%

C[C@H]1[C@H](C)CC[C@]2(C(=O)N3CCN(C)CC3)CC[C@]3(C)C(=CC[C@@H]4[C@@]5(C)C/C(=C/c6cccnc6)C(=O)C(C)(C)[C@@H]5CC[C@]43C)[C@H]12
active: [1] -82.6% | [2] -81.5% | [3] -95.3% | [4] -97.4% | [5] -94.4% | [6] -42.5% | [7] -83.2% | [8] -51.7% | [9] -51.9%

COc1ccc(NC(=O)C(=O)c2c[nH]c3ccc(F)cc23)cc1
inactive: [1] 106% | [3] 98.9% | [10] 96.4% | [4] 132% | [5] 93.8% | [6] 93.1% | [7] 65.8% | [8] 97.8% | [9] 90.8%

CC(C)(C)c1ccc(C(=O)Nc2sc3c(c2C(N)=O)CCC(=O)C3)cc1
active: [1] 2.34% | [2] 5.58% | [3] -1.37% | [4] -33.9% | [5] -98.6% | [6] -74.9% | [8] 1.49%

Nc1c(C(=O)c2ccccc2)nnc2ncnn12
inactive: [1] 92% | [3] 101% | [10] 101% | [4] 96% | [5] 122% | [6] 104% | [7] 71.2% | [8] 98.4% | [9] 95.8%

CCC(C)NCc1ccccc1 (stereo not drawn)
inactive: [1] 92.6% | [2] 103% | [3] 100% | [4] 96.9% | [7] 88.8%

C[C@@H]1CC[C@@H]2[C@@H]1[C@H](OC(=O)/C=C/c1ccccc1)[C@]1(CCCOCCOCCOCCOC(=O)CCCC[C@@H]3SC[C@@H]4NC(=O)N[C@@H]43)C[C@@H](OC(=O)CO)[C@@]2(C)O1
inactive: [1] 108% | [2] 101% | [3] 106% | [5] 102% | [6] 91.5% | [8] 98.2% | [9] 97.9%

Cc1cc2c(F)c(Oc3ncnc(Nc4ccc(N5C[C@@H](C)N[C@@H](C)C5)cc4)c3C#N)cc(F)c2[nH]1
inactive: [1] 96.9% | [2] 78.7% | [10] 70% | [4] 70.9% | [6] 40.3% | [7] 15.6%
active: [5] -12.2% | [8] 7.66% | [9] -15.9%

Fc1ccc(Nc2nc(Nc3ccc(-c4nc5ccccc5[nH]4)cc3)c3cn[nH]c3n2)cc1
inactive: [1] 92.8% | [2] 72.4% | [10] 79.8% | [4] 99.5% | [5] 78.9% | [6] 89.7% | [7] 101% | [8] 31.9% | [9] 21.6%

COc1cc2oc(-c3cccc(C(=O)Nc4ccc(C#N)cc4)c3)cc(=O)c2c(O)c1OC
inactive: [1] 74.4% | [3] 64.9% | [10] 55.3% | [4] 50.5% | [5] 38.7% | [6] 85.2% | [7] 86.7% | [8] 88.5% | [9] 88.3%

CCOc1ccc(-c2nc3ccc(-c4nc5ccc(N6CCN(C)CC6)cc5[nH]4)cc3[nH]2)cc1OCC
active: [1] -17.5% | [9] 9.04%
inactive: [2] 50.2% | [3] 20.8% | [5] 81.9% | [6] 40.8% | [8] 11.3%

O=C(Nc1ccc(N2CCCCC2)c(Cl)c1)c1ccc(Br)o1
inactive: [1] 91.9% | [3] 80.6% | [10] 51.5% | [4] 102% | [5] 64.3% | [6] 94.8% | [7] 102% | [8] 74.9% | [9] 75.4%

CC(C)OCCCNCC(=O)Nc1ccc(S(=O)(=O)c2ccc(NC(=O)CNCCCOC(C)C)cc2)cc1
inactive: [1] 115% | [2] 101% | [3] 90.8% | [4] 93.9% | [5] 100% | [6] 94.4% | [7] 89.5% | [8] 85.1% | [9] 78.1%

O=C1Nc2ccccc2/C1=N/N=C/c1ccc(OC2OC(CO)C(O)C(O)C2O)cc1 (stereo not drawn)
inactive: [1] 107% | [2] 100% | [3] 101% | [4] 110% | [5] 103% | [6] 95.1% | [8] 107% | [9] 112%

COc1ccc(CN2C(=O)/C(=C\c3cc(OC)c(OC)c(OC)c3)c3ccccc32)cc1
active: [1] -41% | [2] 5.9% | [5] -59.5% | [6] -53.9% | [8] 5.62% | [9] 1.82%
inactive: [3] 12.8% | [4] 25.2% | [7] 52.7%

CC(C)c1ccc(NC(=O)Cc2ccc(Nc3ncnc4cc(-c5cnn(CCN(C)C)c5)ccc34)cc2)cc1
inactive: [1] 65.7% [30 µM] | [7] 42.2% [30 µM]
active: [2] -49.6% [30 µM] | [3] -95.9% [30 µM] | [4] -57.3% [30 µM] | [5] -71.5% [30 µM] | [6] -40.7% [30 µM] | [8] -28.2% [30 µM] | [9] -50.9% [30 µM]

COc1cc(CNC(=O)/C=C/C=C/c2ccc3c(c2)OCO3)ccc1OCc1cn(-c2ccc(Cl)c(Cl)c2)nn1
active: [1] -37.3% | [4] -11.4% | [5] -51% | [6] -17% | [9] -12.2%
inactive: [2] 13.1% | [3] 34.1% | [8] 57.7%

Clc1ccc(-c2cn(-c3ccccc3)c(-c3ccccc3)n2)cc1
inactive: [1] 110% | [2] 84.5% | [3] 95.9% | [4] 92.4% | [5] 94.6% | [7] 88.4%
active: [9] 7.71%

COc1cc2c(=O)n(CCCn3ccnc3)c3c4cc5c(cc4ccc3c2cc1OC)OCO5
inactive: [1] 22% | [2] 21.3% | [3] 16.9% | [4] 35.3%
active: [7] -75.6% | [9] 3.68%

CSc1nc2sc3cc(Cl)ccc3n2c(=N)c1C#N
inactive: [1] 87.3% | [2] 81.9% | [3] 89.5% | [4] 83.8% | [5] 78.9% | [6] 69.9% | [7] 98% | [8] 88.6% | [9] 15.7%

NC(N)=N/N=C/CO
inactive: [1] 107% | [3] 109% | [10] 80.9% | [4] 98.7% | [5] 102% | [6] 99.4% | [7] 117% | [8] 93.8% | [9] 95.7%

CCCCCCCSc1ccc(C(=O)O)cc1
inactive: [1] 103% | [3] 93.2% | [10] 84% | [4] 105% | [5] 94.6% | [6] 103% | [7] 97.5% | [8] 91.5%

C[C@@H]1C(=O)N(C[C@H](Cc2ccccc2)NC(=O)OCc2ccccc2)[C@]1(Cc1ccccc1)C(=O)OC(C)(C)C
inactive: [1] 76.8% | [2] 60.3% | [10] 46.5% | [4] 67.2% | [5] 75.2% | [6] 51.4% | [7] 54% | [8] 72.2% | [9] 34%

O=S(=O)(Nc1ccsc1-c1nc(-c2ccccc2)no1)c1cc(Cl)cc(Cl)c1
inactive: [1] 105% | [2] 95.6% | [3] 91.3% | [4] 102% | [5] 98.2% | [6] 86.9% | [7] 91.1% | [9] 104%

Cc1csc(NC(=O)c2sc3nc(-c4cccs4)ccc3c2N)n1
inactive: [1] 87.2% | [3] 98% | [10] 88% | [4] 118% | [5] 110% | [6] 102% | [7] 77.3% | [8] 70.3% | [9] 57.6%

CCOC(=O)c1sc(-c2ccc(OS(=O)(=O)c3ccc(C(C)(C)C)cc3)c(C=O)c2)nc1C
inactive: [1] 72.7% | [2] 40.2% | [3] 32.1% | [4] 55.8% | [5] 26.6% | [6] 20.5% | [7] 57% | [9] 20.5%

Cc1cc(-c2noc(C(F)(F)F)n2)ccc1N1CCN(c2cc(C(=O)N(C)C)no2)CC1
inactive: [1] 73% | [2] 49.5% | [3] 83% | [4] 81.2% | [5] 63.9% | [6] 67.7% | [8] 65.3% | [9] 71.5%

Nc1ccc(CCCCc2ccccc2)c(Cl)c1
inactive: [1] 91.2% | [3] 87.4% | [10] 63.9% | [4] 88.7% | [5] 94.2% | [6] 83.8% | [7] 73.2% | [8] 60.1% | [9] 69.2%
